Only some compounds are listed: those with a hit (about 6.7% of all), similar ones and a draw of the others.
BoNT-F LC inh: BoNT F light chain protease inhibition; Multiplex microsphere protease cleavage assay, flow cytometry; actives 0.22% (n = 360,000); inhibition, % at 10 µM; in the data active means inhibition above about 35%, passing the limit was not always enough; inconclusive means no clear call, values can overlap the other calls; further: plate controls were buffer without enzyme for full effect and enzyme alone for no effect
GDH-TPI inh: counter-screen for M. tuberculosis FBA inhibitors: GDH-TPI coupled enzymes | AID 588335 | inhibition, % at 4.8 µM | actives 1.2% (n = 360,000) | GDH-TPI coupled enzyme counterscreen, NADH absorbance; in the data active means inhibition above about 30%;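 further: 0% = DMSO wells and 100% = wells lacking the enzyme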
Anthrax LF inh2: inhibitors of Bacillus anthracis lethal factor protease. P15917. multiplex microsphere protease cleavage assay, LF. inhibition, % at 10 µM. actives 0.12% (n = 360,000). AID 588501; further: plate controls were buffer without enzyme for full effect and enzyme alone for no effect
BoNT-A LC inh2: blocks Botulinum neurotoxin A light chain protease. AID 588499. actives 0.17% (n = 360,000). inhibition, % at 10 µM. multiplex microsphere protease substrate cleavage, flow cytometry; further: plate controls were buffer without enzyme for full effect and enzyme alone for no effect
Autofluor counter: flagged as autofluorescent in microsphere protease counterscreen | fluorescence intensity (no concentration beside the values) | compound autofluorescence counterscreen, microsphere flow cytometry; stronger effect = higher value | actives 3.1% (n = 360,000) | AID 624483; in the data active means fluorescence intensity above about 16000; inconclusive means no clear call, values can overlap the other calls
Mtb FBA inh: inhibits M. tuberculosis FBA enzyme; P9WQA3; purified M. tuberculosis FBA, fluorescence read-out; inhibition, % at 1 µM; actives 2.3% (n = 360,000); in the data active means inhibition above about 27%;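 further: 0% = vehicle and 100% = reference inhibitor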
Target sequence (P9WQA3 whole entry, looked up): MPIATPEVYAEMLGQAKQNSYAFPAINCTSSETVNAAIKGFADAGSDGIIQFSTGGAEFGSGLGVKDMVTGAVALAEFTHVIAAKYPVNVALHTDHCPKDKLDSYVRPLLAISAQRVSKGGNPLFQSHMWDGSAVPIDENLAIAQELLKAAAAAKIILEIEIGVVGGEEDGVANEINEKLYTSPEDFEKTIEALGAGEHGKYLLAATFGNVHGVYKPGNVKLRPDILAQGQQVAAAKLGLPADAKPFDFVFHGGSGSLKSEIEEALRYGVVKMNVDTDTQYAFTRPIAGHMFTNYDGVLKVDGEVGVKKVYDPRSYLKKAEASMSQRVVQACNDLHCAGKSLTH
* = called active by the depositor; u = inconclusive; x = no result given; + = active, no number. Unless noted, no stated cut-off is given here; in the data, active means inhibition above about 30%; inconclusive means no clear call, values can overlap the other calls; inactive means below that.

SMILES | BoNT-F LC inh | GDH-TPI inh | Anthrax LF inh2 | BoNT-A LC inh2 | Autofluor counter | Mtb FBA inh
CCOC(=O)c1cnc2c([N+](=O)[O-])cnn2c1C | 4.4 | 37.0* | -2.0 | 0.7 | 3222 | -0.2
Cc1ccc(N2CC(C(=O)Oc3cccc(N4C(=O)CCC4=O)c3)CC2=O)cc1 (stereo unspecified) | -4.0 | 0.6 | -2.9 | -1.5 | 21129* | -0.5
O=C(Nc1ccc(C(=O)c2ccccc2)cc1)c1ccccc1 | -33.2 | 16.0 | -13.6 | -0.9 | 3914 | 7.6
O=C(c1cccs1)N1CCc2ccccc21 | 1.4 | 21.8 | 1.8 | 1.3 | 21871* | 1.8
Cc1cc(O)c(NC(=O)c2ccc(Br)o2)cc1C | 4.3 | -11.2 | -3.7 | 1.9 | 21608* | 3.9
Cc1ccc(-c2ccccc2NC(=O)CS(=O)CC(=O)Nc2ccc(C)c(Cl)c2)o1 (stereo unspecified) | 7.3 | -2.3 | 0.1 | 2.6 | 5567 | -2.1
COc1ccc(-c2nc3nc(SC)nn3cc2C)cc1F | -0.5 | 1.2 | -1.3 | 0.0 | 3440 | 16.0
COc1cc(/C=N/NC(=O)c2cnccn2)cc(OC)c1OC | -11.0 | 32.2* | -5.1 | -2.1 | 9963 | -1.0
COc1ccc2occ(C(=O)c3cccs3)c2c1 | -5.9 | 8.2 | -2.6 | -1.9 | 24929* | 0.8
CCOC(=O)c1c(N)sc2c(O)c(Br)ccc12 | -1.9 | -5.0 | -1.7 | -0.4 | 20732* | 0.6
CCCn1ncc(OC)c(Cl)c1=O | 2.2 | -0.4 | -11.2 | 3.1 | 21990* | 1.5
Cn1c(=O)c2cc(NC(=S)NC3CCCCC3)ccc2n1Cc1ccc(Cl)cc1 | 4.5 | 2.7 | -6.7 | 0.2 | 3601 | 23.7
CN(C)N=Nc1nc2c(c(=O)n(C)c(=O)n2C)n1CC1CO1 (stereo unspecified) | 6.6 | 35.4* | -2.1 | 0.2 | 5945 | -2.1
Cc1csc(Sc2nc3c(c(=O)[nH]c(=O)n3C)n2Cc2ccccc2Cl)n1 | 5.1 | -0.9 | -6.8 | 0.9 | 5276 | 0.0
COc1ccc(-c2nc(-c3cccc(C)c3)no2)cc1OC | -0.8 | 10.7 | -5.8 | 0.1 | 7951 | 0.4
CCn1c(C)csc1=NC(=O)c1ccccc1 | -4.1 | 34.0* | -0.8 | -0.4 | 4309 | -7.5
COc1ccc(/C=N/NC(=O)CSc2ccccc2)cc1OC | 0.5 | 5.2 | 0.9 | -0.1 | 2073 | 1.6
Cc1c(/C=C/C(=O)c2ccc(O)cc2)cnn1C | 8.6 | 38.5* | -1.1 | 2.6 | 10277 | 1.9
CCCN(CCC)C(=O)CC(c1ccccc1)c1cc(Br)ccc1O (stereo unspecified) | 2.5 | 2.1 | -0.8 | 3.6 | 22655* | 1.3
CCC(C)NCCOCCOc1ccccc1-c1ccccc1 (stereo unspecified) | -4.6 | 3.8 | -5.0 | -0.4 | 23087* | 10.6
FC(F)(F)c1cc(Nc2ccccc2)nc(-c2ccccn2)n1 | -3.5 | 7.1 | 0.8 | -0.7 | 4273 | 2.2
CCCCN(C(=O)c1cc(Cl)nc2ccccc12)c1c(N)n(Cc2ccccc2)c(=O)[nH]c1=O | -7.7 | 6.4 | -1.8 | -2.1 | 5250 | 1.0
O=C(CN(CCCN1CCOCC1)C(=O)Cn1nnc(-c2ccc(F)cc2)n1)NC1CCCCC1 | -10.1 | 4.8 | -1.4 | -1.1 | 11034 | 2.8
COc1ccccc1N(CC(=O)NCc1ccccn1)S(C)(=O)=O | 4.2 | 8.8 | 2.6 | 1.4 | 10479 | -1.3
CN1CCCN(C(=O)c2ccc(Cl)cc2)CC1 | -14.7 | -8.6 | -7.4 | -1.7 | 4283 | 1.7
SMILES | BoNT-F LC inh | GDH-TPI inh | Anthrax LF inh2 | BoNT-A LC inh2 | Autofluor counter | Mtb FBA inh
COC(=O)c1ccccc1NC(=O)NC1CCCC1 | 0.3 | -2.8 | -1.0 | -0.2 | 2246 | 18.1
CC1CN(C2CCN(S(=O)(=O)c3ccc(F)cc3)CC2)CC(C)O1 (stereo unspecified) | -10.1 | 6.1 | 0.4 | -5.8 | 18932* | -0.6
CCOc1cc(C(=O)N/N=C/C(Br)=C/c2ccccc2)cc(OCC)c1OCC | -1.4 | 31.5* | 1.3 | -0.2 | 2678 | -3.1
O=S(=O)(c1ccc(F)cc1)N(CCO)CC(O)Cn1c2ccccc2c2ccccc21 (stereo unspecified) | -7.0 | 11.7 | -5.3 | -2.0 | 16893* | 0.7
CC(C)Oc1ccc(N2CC(C(=O)Nc3ccccc3C(=O)NC3CC3)CC2=O)cc1 (stereo unspecified) | 10.2 | 6.4 | -6.8 | -0.9 | u | 1.5
O=C(Nc1ccc(N2CCN(C(=O)c3cccs3)CC2)c(Cl)c1)c1ccco1 | -6.9 | 5.6 | -3.2 | -2.8 | 16928* | -0.9
Cc1noc(C)c1C(=O)N1CCN(Cc2ccccc2)CC1 | -22.8 | 4.3 | 2.5 | -2.6 | 5001 | 0.3
COc1cc(/C=N/Nc2cc(C)nc(NS(=O)(=O)c3ccc(C)cc3)n2)ccc1O | 1.5 | 53.7* | 0.4 | -0.4 | 2028 | -1.1

Bioassay records (PubChem)
